Peg3 prom inh = reduces Peg3 promoter-driven luciferase expression in HeLa | 1.7% of 360,000 active | inhibition, % at 20 µM | HeLa PEG-Prom luciferase reporter, luminescence, overnight;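 active means inhibition of at least 50% at 20 µM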
KKLEB cytotox = CF airway cell cytotoxicity counter-screen; KKLEB CF airway cells viability, ATPlite luminescence, overnight; stronger effect = lower value; cells stimulated with P. aeruginosa culture filtrate; activity change (cytotoxicity), % at 5 µM; 0.36% of 360,000 active; AID 602141;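 active means corrected activity change at or below -50% at 5 µM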
TROY NFkB inh = TROY signaling inhibition; Q293 LMP1-TROYcd NF-kB luciferase reporter, 4 h; inhibition, % at 10 µM; 0.98% of 360,000 active;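 active means compounds whose plate-normalised and pattern-corrected inhibition of the luciferase reporter signal at the single screening dose is 50% or more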
CF NFkB block = cystic fibrosis NF-kB activation inhibition; 0.86% of 360,000 active; KKLEB NF-kB-GFP reporter, PAF-induced, GFP fluorescence overnight; inhibition, % at 5 µM;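 active means at least 50% inhibition at 5 µM, scaled per plate between neutral and stimulator controls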;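 further: PAF is a Pseudomonas aeruginosa culture filtrate used as stimulus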
HIF-2a inh = inhibitors of HIF-2a | inhibition, % at 18.8 µM | 0.72% of 360,000 active | AID 624352 | 786-0 RCC cells HIF-2a reporter, luciferase luminescence, overnight;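 active means inhibition of the luminescence signal of 40% or more relative to plate controls, in a single-dose primary screen at 18.75 µM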
TWEAK Fn14 block = blocks TWEAK-Fn14 interaction in a reporter cell assay; 2% of 360,000 active; AID 1159606; TWEAK-stimulated Fn14 reporter cells, luciferase luminescence, 8 h; inhibition, % at 10 µM; in the data active means inhibition above about 50%
Numbers stand for hits. Hits are enriched below; roughly 3.9% of the tested compounds scored in any of these assays.

For Cc1cccc(C)c1NC(=O)CN(C)C(=O)Cc1cccc(C(F)(F)F)c1 the results were Peg3 prom inh inactive, KKLEB cytotox inactive, TROY NFkB inh inactive, CF NFkB block inactive, HIF-2a inh inactive and TWEAK Fn14 block 54.7.
For CSc1nc(N)nc(SCC(=O)C23CC4CC(CC(C4)C2)C3)c1C#N the results were Peg3 prom inh inactive, KKLEB cytotox inactive, TROY NFkB inh 54, CF NFkB block inactive, HIF-2a inh inactive and TWEAK Fn14 block 93.
Screening Cc1ccc(C)c(NC(=O)/C(C#N)=C/c2cn(CC(=O)NCc3ccco3)c3ccccc23)c1 returned Peg3 prom inh 51, KKLEB cytotox inactive, TROY NFkB inh inactive, CF NFkB block inactive, HIF-2a inh inactive and TWEAK Fn14 block inactive.
For CCCCn1c(NS(=O)(=O)c2ccccc2)c(S(=O)(=O)c2ccc(C)cc2)c2nc3ccccc3nc21 the results were Peg3 prom inh inactive, KKLEB cytotox inactive, TROY NFkB inh 70, CF NFkB block inactive, HIF-2a inh inactive and TWEAK Fn14 block inactive.
Screening O=C(Nc1ccc(Br)cc1)c1cccc(OC(=S)N2CCOCC2)c1 returned Peg3 prom inh inactive, KKLEB cytotox inactive, TROY NFkB inh inactive, CF NFkB block inactive, HIF-2a inh inactive and TWEAK Fn14 block inactive.
COc1ccccc1S(=O)(=O)N(C)C[C@@H]1OCc2cnnn2CCCC(=O)N([C@@H](C)CO)C[C@@H]1C was read as Peg3 prom inh inactive, KKLEB cytotox inactive, TROY NFkB inh inactive, CF NFkB block inactive, HIF-2a inh inactive and TWEAK Fn14 block inactive.
Screening OCC1OC(c2ccc(OCc3ccccc3)cc2OCc2ccccc2)C(O)C1O (centres undefined) returned Peg3 prom inh inactive, KKLEB cytotox inactive, TROY NFkB inh inactive, CF NFkB block inactive, HIF-2a inh inactive and TWEAK Fn14 block inactive.
CCOC(=O)CN(C(=O)CSc1nnc(-c2ccncc2)n1CCCOC)c1ccccc1 was read as Peg3 prom inh inactive, KKLEB cytotox inactive, TROY NFkB inh 58, CF NFkB block inactive, HIF-2a inh inactive and TWEAK Fn14 block inactive.
Screening CC1(c2nnnn2-c2ccc3c(c2)OCCO3)CCC(=O)N1C1CCN(Cc2ccccc2)CC1 (centres undefined) returned TROY NFkB inh inactive, HIF-2a inh inactive and TWEAK Fn14 block 80.
Screening COc1ccccc1NC(=O)Nc1nc(C(N)CC(C)C)cs1 (centres undefined) returned Peg3 prom inh 61.3, KKLEB cytotox inactive, TROY NFkB inh inactive, CF NFkB block inactive, HIF-2a inh inactive and TWEAK Fn14 block inactive.
Screening COc1ccccc1CNc1ccc2c(c1)CCC2 returned Peg3 prom inh inactive, KKLEB cytotox inactive, TROY NFkB inh inactive, CF NFkB block inactive, HIF-2a inh inactive and TWEAK Fn14 block 66.
COc1ccc(CCN2C(=O)c3[nH]nc(-c4ccccc4O)c3C2c2cccc(Cl)c2)cc1 (centres undefined) was read as Peg3 prom inh 98, KKLEB cytotox inactive, TROY NFkB inh inactive, CF NFkB block inactive, HIF-2a inh inactive and TWEAK Fn14 block inactive.
`Clc1ccc2c(c1)C(N1CCNCC1)Cc1ccccc1S2` (centres undefined) gave Peg3 prom inh 104, KKLEB cytotox inactive, TROY NFkB inh inactive, CF NFkB block inactive, HIF-2a inh inactive and TWEAK Fn14 block inactive.
Screening CCOc1cc(C2C(C(=O)c3ccc(C)cc3)=C(C(=O)OC)Nc3nnnn32)ccc1O (centres undefined) returned Peg3 prom inh inactive, KKLEB cytotox inactive, TROY NFkB inh inactive, CF NFkB block inactive, HIF-2a inh inactive and TWEAK Fn14 block inactive.
For Cc1ccc(C(C(=O)NC(C)(C)C)N(Cc2ccco2)C(=O)Cn2nnc(-c3cccs3)n2)cc1 (centres undefined) the results were Peg3 prom inh inactive, KKLEB cytotox inactive, TROY NFkB inh inactive, CF NFkB block inactive, HIF-2a inh inactive and TWEAK Fn14 block inactive.
Screening CC(c1ccccc1)N(C)CC(=O)NC(=O)NCCC1=CCCCC1 (centres undefined) returned Peg3 prom inh inactive, KKLEB cytotox inactive, TROY NFkB inh inactive, CF NFkB block inactive, HIF-2a inh inactive and TWEAK Fn14 block inactive.
Screening Cc1ccc2nc(NC(=O)CSc3nc4ccccc4o3)sc2c1 returned Peg3 prom inh inactive, KKLEB cytotox inactive, TROY NFkB inh inactive, CF NFkB block inactive, HIF-2a inh inactive and TWEAK Fn14 block inactive.
Screening NC(=O)C1(N2CCCCC2)CCN(CC(=O)Nc2ccccc2Sc2ccccc2)CC1 returned Peg3 prom inh inactive, KKLEB cytotox inactive, TROY NFkB inh inactive, CF NFkB block inactive, HIF-2a inh inactive and TWEAK Fn14 block inactive.
Screening O=C(Oc1ccc(N(C(=O)c2ccncc2)S(=O)(=O)c2ccc(F)cc2)cc1)c1ccncc1 returned Peg3 prom inh inactive, KKLEB cytotox inactive, TROY NFkB inh inactive, CF NFkB block inactive, HIF-2a inh inactive and TWEAK Fn14 block inactive.
For Cc1occc1C(=O)N/N=C/c1ccc(N(C)C)cc1 the results were Peg3 prom inh inactive, KKLEB cytotox inactive, TROY NFkB inh inactive, CF NFkB block inactive, HIF-2a inh inactive and TWEAK Fn14 block 72.
CCCN1C(=O)c2ccccc2NC1c1ccc(OC)cc1O (centres undefined) was read as Peg3 prom inh inactive, KKLEB cytotox inactive, TROY NFkB inh inactive, CF NFkB block inactive, HIF-2a inh inactive and TWEAK Fn14 block inactive.
CCOC(=O)c1sc(NC(=O)c2ccc(S(=O)(=O)N3CCOCC3)cc2)nc1-c1ccccc1 was read as Peg3 prom inh inactive, KKLEB cytotox inactive, TROY NFkB inh inactive, CF NFkB block inactive, HIF-2a inh inactive and TWEAK Fn14 block 64.8.
`Oc1ccc(N=C/C=C/c2cccc(Br)c2)cc1-c1nc2ccccc2s1` gave Peg3 prom inh 67, KKLEB cytotox inactive, TROY NFkB inh inactive, CF NFkB block inactive, HIF-2a inh inactive and TWEAK Fn14 block inactive.
`O=C(NCc1ccncc1)[C@@H]1CCCN1C(=O)[C@H]1CCCN1C(=O)c1cccs1` gave TROY NFkB inh inactive, HIF-2a inh inactive and TWEAK Fn14 block inactive.
`COC(=O)c1ccc(-c2nn(C)c(=O)c3ccccc23)cc1` gave Peg3 prom inh inactive, KKLEB cytotox inactive, TROY NFkB inh inactive, CF NFkB block inactive, HIF-2a inh inactive and TWEAK Fn14 block inactive.
Screening O=C1/C(=C\c2ccccc2)SC(=S)N1CCC(=O)N1CCCCC1CCO (centres undefined) returned Peg3 prom inh inactive, KKLEB cytotox inactive, TROY NFkB inh inactive, CF NFkB block inactive, HIF-2a inh inactive and TWEAK Fn14 block inactive.
Screening O=C(Nc1cccc(S(=O)(=O)Nc2ccc(Cl)cc2)c1)c1ccc(Cl)nc1 returned Peg3 prom inh inactive, KKLEB cytotox inactive, TROY NFkB inh 53, CF NFkB block inactive, HIF-2a inh inactive and TWEAK Fn14 block 80.
CCN(CC)CC(=O)Nc1ccc(-c2nc3cc(NC(=O)CN(CC)CC)ccc3o2)cc1 was read as Peg3 prom inh inactive, KKLEB cytotox inactive, TROY NFkB inh inactive, CF NFkB block inactive, HIF-2a inh inactive and TWEAK Fn14 block inactive.
For COc1ccc(C(=O)Nc2nnc(Cc3ccc(OC)c(OC)c3)s2)c(OC)c1 the results were Peg3 prom inh inactive, KKLEB cytotox inactive, TROY NFkB inh inactive, CF NFkB block inactive, HIF-2a inh inactive and TWEAK Fn14 block 82.

Compound activity from PubChem.
